Bioassay records from PubChem.
HPGD block – qHTS Assay for Inhibitors of HPGD (15-Hydroxyprostaglandin Dehydrogenase) | 15-hydroxyprostaglandin dehydrogenase [NAD(+)] (Homo sapiens), P15428 | purified HPGD, NADH fluorescence kinetic, PGE2 substrate | Potency, µM, for inactives: at the top dose activity change, negative = inhibition, most hits filed as inhibitors | 150,000 compounds, 4.3% hits | AID 894, 2007; active = well fitted inhibition curve with a large enough effect, not every such curve was filed as active; inconclusive = small, poorly fitted or top-dose-only effect, or another doubt; inactive = no such curve, though single readings can be large or run the other way; also: potency is read from the fitted curve at half-maximal effect; % is scaled to controls: 0 for no effect and ±100 for the full control effect
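20 nM HPGD preincubated 15 min at room temperature with compound in 50 mM Tris-HCl pH 8, 0.01% Tween 20. Started with 1 mM NAD+ and 30 uM prostaglandin E2; NADH fluorescence (360/450 nm) read 5 times over 30-s intervals, last minus first.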
ALDH1A1 block – qHTS Assay for Inhibitors of Aldehyde Dehydrogenase 1 (ALDH1A1); Aldehyde dehydrogenase 1A1 (Homo sapiens), P00352; Potency, µM (series often up to 75.3 µM), without a hit: at the top dose activity, negative = inhibition, hits mostly inhibitors; Purified ALDH1A1, NADH fluorescence, propionaldehyde substrate; 220,000 compounds, 7.3% hits; AID 1030, 2008; active = well fitted inhibition curve with a large enough effect, not every such curve was filed as active; inconclusive = small, poorly fitted or top-dose-only effect, or another doubt; inactive = no such curve, though single readings can be large or run the other way;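 also: potency is read from the fitted curve at half-maximal effect; plate controls were no enzyme wells and a reference inhibitor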
Target sequence (P00352 whole entry, looked up): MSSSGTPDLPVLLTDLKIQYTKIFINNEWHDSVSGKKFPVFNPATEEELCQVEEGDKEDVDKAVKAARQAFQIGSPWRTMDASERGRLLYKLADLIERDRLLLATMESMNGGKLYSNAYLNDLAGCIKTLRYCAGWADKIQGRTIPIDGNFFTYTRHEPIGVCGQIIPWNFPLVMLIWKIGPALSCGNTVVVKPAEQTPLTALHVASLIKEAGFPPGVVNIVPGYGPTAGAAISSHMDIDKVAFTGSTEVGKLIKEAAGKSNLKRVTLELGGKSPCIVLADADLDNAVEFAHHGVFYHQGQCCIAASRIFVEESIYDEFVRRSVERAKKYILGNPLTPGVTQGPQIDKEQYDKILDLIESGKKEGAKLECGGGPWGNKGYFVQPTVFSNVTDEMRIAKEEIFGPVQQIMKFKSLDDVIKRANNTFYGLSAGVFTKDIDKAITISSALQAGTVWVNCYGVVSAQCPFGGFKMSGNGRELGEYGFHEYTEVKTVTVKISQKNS
CBFb RUNX1 block – qHTS Assay for Compounds Blocking the Interaction Between CBF-beta and RUNX1 for the Treatment of Acute Myeloid Leukemia; Potency, µM (top dose mostly 59.8 µM), inactives show top-dose activity, negative = inhibition, most hits filed as inhibitors; 230,000 tested, under 10 active; Runt-related transcription factor 1 (Homo sapiens) + Core-binding factor subunit beta …; AID 1477, 2009; AlphaScreen CBFb-His/RUNX1-biotin binding, biochemical; also: % of control where 0% means no effect
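Inhibition was taken as any reduction in AlphaScreen signal from the CBF-beta–RUNX1 pair (His and biotin tags, 30 nM each), measured after compound (15 min) and bead (90 min) incubations at room temperature.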
HTT aggregate – qHTS Multiplex Assay to Identify Dual Action Probes in a Cell Model of Huntington: Aggregate Formation (GFP). AID 1688, 2009. Potency, µM (top dose mostly 46.1 µM), for the others: at the highest dose activity change, negative = inhibition, hits mostly inhibitors. PC12 HttQ103-GFP aggregates, Acumen cytometry, 40 h. 220,000 compounds, 1.1% hits; also: potency is read from the fitted curve at half-maximal effect; % is scaled to controls: 0 for no effect and ±100 for the full control effect; nearly all actives have a fitted effect of over 60% in size
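Quantitative HTS on tebufenozide-induced (100 nM) PC12 cells stably expressing polyQ103 Huntingtin exon 1–GFP. Reduction of bright GFP aggregates, detected by laser scanning cytometry after lysis, identified actives across the titration.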
HTT cytoprotect – qHTS Multiplex Assay to Identify Dual Action Probes in a Cell Model of Huntington: Cytoprotection (ATP). PC12 HTT-Q103 induced, cytoprotection, ATP luminescence, 40 h. Potency, µM (titrated, usually from 56.4 µM), inactives show cytoprotection (ATP increase), hits mostly activators. 230,000 compounds, 0.14% hits. AID 1471, 2008; also: potency is read from the fitted curve at half-maximal effect; % of control where 0% means no effect; nearly all actives have a fitted effect of over 45% in size
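Readout: ATPlite luminescence (ATP level). Model: stable PC12, inducible Htt exon1 Q103-GFP. Inducer: tebufenozide, 100 nM final. Compounds: dose series. No G418 in medium.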
PNC inhibitor – High Content Assay for Compounds that inhibit the Assembly of the Perinucleolar Compartment | 140,000 compounds, 3.1% hits | AID 2417, 2010 | PC3M PTB-GFP, PNC prevalence imaging, 16 h; stronger effect = lower value | activity change (PNC), negative = inhibition, % at 10 µM;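 active = readout at or below -70, meaning at least 70% loss of cells showing the perinucleolar compartment, a nuclear body marking cancer cells; inconclusive = readout between -30 and a set limit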;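 also: plate controls were DMSO wells for no effect and camptothecin positive control wells for full effect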
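PC3M cells stably expressing PTB-GFP, 750–1000 cells/well, treated 16 h at 37 °C with compound (23 nl of library stock), in duplicate. After paraformaldehyde fixation and Hoechst stain, imaged at 20x; PNC prevalence scored by image analysis.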
* = called active by the depositor; ? = inconclusive; / = no result given; [ ] = remark or other dose. An excerpt weighted towards active compounds, which were near 11% of everything screened. Unless noted, calls follow the shape of the dose curve; as a rule, active = well fitted curve in the direction sought with a large enough effect; inconclusive = small, poorly fitted or top-dose-only effect, or another doubt; inactive = no such curve, though single readings can be large; an effect the other way counts as inactive or inconclusive.

SMILES	HPGD block	ALDH1A1 block	CBFb RUNX1 block	HTT aggregate	HTT cytoprotect	PNC inhibitor
Nc1c(C(=O)N2CCCCC2)sc(=S)n1-c1ccccc1	3.2µM*	1.4µM*	-9%	?	5%[10 µM]	?
Cn1cccc1/C=C1/SC(=S)N(CC(=O)O)C1=O	/	28µM*	-8%	8%	-26%	/
C/C(=N\NC(=O)c1ccc([N+](=O)[O-])cc1)c1cc2ccccc2oc1=O	?	0%	-7%	?	10%[10 µM]	-24
Cc1ccccc1N1CC(C(=O)Nc2nnc(SCC(=O)Nc3nccs3)s2)CC1=O (configuration not stated)	-29%	16µM*	-20%	13%	/	4
NNC(=O)[C@@H](O)[C@H](O)[C@H](O)CO	1%	5%[13.5 µM]	/	/	8%[10 µM]	/
N#CC1=C(N)NC(SCC(=O)Nc2ccc(Br)cc2)=C(C#N)C12CCCCC2	-11%	28µM*	-16%	?	1%[10 µM]	28
Cc1ccc(CC2C(=O)N(c3nc(C)cc(C)n3)C(=O)C2C)cc1 (configuration not stated)	/	9%	-6%	-15%	-8%	/
Cc1cccc(OC(=O)C2C(c3ccccc3)C(C(=O)O)C2c2ccccc2)c1 (configuration not stated)	0%	?	3%	3%	3%	?
Cc1cc(C)n2c(SCC(=O)Nc3c(C)n(C)n(-c4ccccc4)c3=O)nnc2n1	-8%	15%	8%	4%	7%	?
Cc1ccc(C2C(C#N)=C(N)Oc3cc4c(cc32)OCO4)cc1 (configuration not stated)	-22%	?	13%	?	-25%[10 µM]	?
O=CC1=C(N2CCOCC2)/C(=C/c2ccc(Cl)cc2)CC1	/	11µM*	0%	-6%	-9%	/
CCCSC1=C(C#N)C(c2cccs2)CC(=O)N1 (configuration not stated)	/	/	2%	36%[9.22 µM]	8%[10 µM]	/
COc1ccc(-n2c(=O)cnc3cnc(Nc4ccccc4)nc32)cc1	-4%	?	/	/	-43%	/
CCn1ncc(/C=C2/SC(=S)NC2=O)c1C	16µM*	-13%	5%	-5%	/	30
CC1CCCC/C1=N\NS(=O)(=O)c1ccc(Br)cc1 (configuration not stated)	1%	4.5µM*	1%	15%	?	25
CCN(CC)S(=O)(=O)c1ccc(NC(=O)COC(=O)CNS(=O)(=O)/C=C/c2ccccc2)cc1	-15%	1µM*	28%	6%	-25%[10 µM]	24
CC(C)NC(=O)c1c(O)c2ccccc2[nH]c1=O	-11%	-12%	0%	-11%	-6%	-27
Cc1csc(SCC(=O)NC23CC4CC(CC(C4)C2)C3)n1	28µM*	3%	2%	-27%	-8%	33
COc1ccc(C(=O)N2c3cc4c(cc3C(C)=CC2(C)C)OCO4)cc1	-14%	-11%	?	11µM*	-14%	?
CC(=O)Oc1ccc(N(C(C)=O)S(=O)(=O)c2cccs2)c2ccccc12	-10%	5µM*	-20%	?	-79%	-82*
CCN1/C(=C/C(=O)c2ccco2)Sc2ccccc21	-20%	25µM*	22%	?	-24%	-4
Cc1cccc(CSCCNC(=O)CCSc2ccccc2)c1	28µM*	?	-6%	-8%	/	-24
Cc1[nH]c2ccccc2c1N=Nc1ccccc1C(=O)O	14µM*	?	0%	-8%	/	-8
CCOc1ccc(NC(=O)CN2CCN(CC(=O)Nc3ccc(F)c(F)c3)CC2)cc1	-6%	4µM*	6%	-6%	15%	?
